Bioassay records (PubChem BioAssay)
This excerpt belongs to a sample that is enriched for hits.
DUX4 txn inh: inhibitors of DUX4-driven ZSCAN4 reporter expression, primary screen, 293T cells, Gaussia and Italica luciferase | 293T-iDUX4 ZSCAN4-Gaussia luciferase reporter, 24 h; active compounds read low | activity change, negative = inhibition, % (no concentration beside the values) | actives 0.8% (n = 37,000) | AID 1224904, 2016;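 active = mean inhibition of at least 10% in the main channel, exceeding the control channel by a set limit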
Numbers stand for hits; i = inactive; ! = repeats disagree.

SMILES	DUX4 txn inh
C[C@@H]1CCCCO[C@@H](CN(C)Cc2ccc3c(c2)OCO3)[C@H](C)CN([C@@H](C)CO)C(=O)c2cc(NS(=O)(=O)c3cn(C)cn3)ccc2O1	i
CC(C)C[C@H]1COCc2cn(nn2)CC[C@H](Cc2ccc(Cl)cc2)C(=O)N1	i
O=C(C1CCOCC1)N1CC2(C1)[C@H](c1ccccc1)[C@@H](CO)N2Cc1ccc(Cl)cc1	i
O=C(C1CCCC1)N1CC2(C1)[C@H](c1ccccc1)[C@@H](CO)N2Cc1ccccc1F	-44.7
COc1ccccc1CN1[C@@H]2CNC[C@H]1C2c1ccc(-c2ccncc2)cc1 (stereo partly drawn)	i
CN(C)C(=O)c1ccc(-c2ccc(C3[C@@H]4CN(Cc5nccs5)C[C@H]3N4)cc2)cc1 (stereo partly drawn)	i
COCCNC(=O)C[C@H]1CC[C@@H]2[C@@H](COc3ccc(NC(=O)c4cc(C)on4)cc3C(=O)N2C)O1	i
O=C(C[C@@H]1CC[C@@H]2[C@H](COC[C@@H](O)CN2C(=O)Nc2ccc(F)cc2)O1)NCCCN1CCOCC1	i
Cc1cccc(-c2ccc([C@@H]3[C@@H](CO)N4CCCCN(CCC(F)(F)F)C[C@@H]34)cc2)c1	-55.5
COc1ccc2c3c([nH]c2c1)[C@@H](CO)N(Cc1ccccc1F)CC31CN(C(=O)C2CCOCC2)C1	i
O=C(Nc1cccc(F)c1)N1[C@@H]2CNC[C@H]1C2c1ccc(-c2cncnc2)cc1 (stereo partly drawn)	i
CN(C)C(=O)c1ccc(-c2ccc([C@H]3[C@@H](CO)N4CCCCN(CCC(F)(F)F)C[C@@H]34)cc2)cc1	i
O=C(C[C@H]1C=C[C@@H](NC(=O)CCN2CCCCC2)[C@H](CO)O1)NCc1ccc(Cl)c(Cl)c1	i
COc1ccccc1CN1C[C@@H]2N[C@H](C1)C2c1ccc(-c2ccncc2)cc1 (stereo partly drawn)	-13.9!
O=C(C1CCCCC1)N1CC2(C1)[C@H](c1ccccc1)[C@@H](CO)N2Cc1ccc(Cl)cc1	-50.6
Cc1cccc(-c2ccc([C@H]3[C@@H](CO)N4CCCCN(Cc5ccncc5)C[C@H]34)cc2)c1	i
COc1ccc(NC(=O)N2C[C@@H]3N[C@H](C2)C3c2ccc(-c3cccnc3)cc2)cc1 (stereo partly drawn)	i
CC(C)[C@H]1COCc2cnnn2CCC[C@H](C)C(=O)N1	i
N#C[C@H]1[C@H](c2ccccc2C2=CCCCC2)[C@@H](CO)N1C(=O)Cc1ccncc1	i
OC[C@H]1[C@H](c2ccc(-c3cccc(F)c3)cc2)[C@@H]2CN(CCC(F)(F)F)CCCCN12	-47.0
C[C@H]1CN([C@@H](C)CO)C(=O)CCCn2nncc2CO[C@@H]1CN(C)C(=O)Nc1ccccc1	i
COc1ccc(NC(=O)N2C[C@@H]3N[C@H](C2)C3c2ccc(-c3cccc(F)c3)cc2)cc1 (stereo partly drawn)	i
O=C(C1CC1)N1CCCCN2[C@H](C1)[C@@H](c1ccc(C#CC3CCCC3)cc1)[C@@H]2CO	-24.5
CN(C)C(=O)c1cccc(-c2ccc(C3[C@@H]4CN(Cc5cocn5)C[C@H]3N4)cc2)c1 (stereo partly drawn)	i
O=S(=O)(c1ccccc1)N1CCCCN2[C@H](C1)[C@H](c1ccc(C#Cc3cccnc3)cc1)[C@@H]2CO	-45.3
SMILES	DUX4 txn inh
O=C(C[C@H]1C[C@H]2c3cc(NC(=O)CC4CC4)ccc3O[C@H]2[C@@H](CO)O1)NCC1CC1	i
C[C@@H](O)C#Cc1ccc2c(c1)O[C@H](CN(C)Cc1ccc(-c3ccccc3)cc1)[C@@H](C)CN([C@@H](C)CO)S2(=O)=O	i
C[C@@H]1CN([C@@H](C)CO)S(=O)(=O)c2ccc(C#CC3(O)CCCC3)cc2O[C@@H]1CN(C)C(=O)Nc1cccc(F)c1	i
O=S(=O)(c1ccccc1)N1CCCCN2[C@H](CO)[C@@H](c3ccc(-c4ccccc4)cc3)[C@@H]2C1	i
COc1ccc2c3c(n(C)c2c1)[C@H](CO)N(Cc1cccc(Cl)c1)CC31CN(C(=O)C2CC2)C1	i
CO[C@@H]1CN(C)C(=O)c2cc(NC(=O)c3ccc4c(c3)OCO4)ccc2OC[C@H](C)NC[C@@H]1C	i
O=C(Nc1ccc(F)cc1)N1CCCCN2[C@H](C1)[C@H](c1ccc(-c3cccc(F)c3)cc1)[C@@H]2CO	i
O=C(Nc1ccc(F)cc1)N1CCCCN2[C@H](C1)[C@H](c1ccc(C#CC3CC3)cc1)[C@@H]2CO	i
N#Cc1ccc(-c2ccc(C3[C@@H]4CN(C(=O)Nc5ccc(C(F)(F)F)cc5)C[C@H]3N4)cc2)cc1 (stereo partly drawn)	-49.3!
CS(=O)(=O)N1C[C@@H]2N[C@H](C1)[C@@H]2c1ccc(-c2ccccc2)cc1	-50.6
N#Cc1ccc(-c2ccc([C@@H]3[C@@H]4CN(Cc5cocn5)C[C@H]3N4)cc2)cc1	-75.0
COc1ccccc1CN1[C@@H]2CNC[C@H]1C2c1ccc(-c2ccc(C#N)cc2)cc1 (stereo partly drawn)	i
C[C@H]1CN([C@@H](C)CO)C(=O)c2cc(-c3ccncc3)cnc2O[C@H]1CN(C)S(=O)(=O)c1ccccc1	i
N#Cc1ccc(-c2ccc(C3[C@@H]4CN(Cc5ccccc5F)C[C@H]3N4)cc2)cc1 (stereo partly drawn)	-43.6!
C[C@@H]1CCCCO[C@@H](CN(C)C(=O)Nc2ccc(C(F)(F)F)cc2)[C@H](C)CN([C@@H](C)CO)C(=O)c2cc(NS(=O)(=O)c3ccc(Cl)cc3)ccc2O1	i
COc1ccccc1-c1ccc2c(c1)O[C@@H](CN(C)C(=O)c1ccncc1)[C@@H](C)CN([C@H](C)CO)S2(=O)=O	i
COc1cccc(CN2[C@@H](CO)[C@@H](c3ccccc3)C23CN(C(=O)C2CCC2)C3)c1	i
O=S(=O)(c1cccc(F)c1)N1[C@@H]2CNC[C@H]1C2c1ccc(-c2cccnc2)cc1 (stereo partly drawn)	i
COc1ccc(NC(=O)N(C)C[C@H]2OCc3ccccc3-c3c(n(C)c4ccccc34)C(=O)N([C@H](C)CO)C[C@@H]2C)cc1	i
COc1ccc2c3c([nH]c2c1)[C@H](CO)N(C(=O)Nc1cccc(F)c1)CC31CN(CC2CC2)C1	i
O=C(C1CCCC1)N1CC2(C1)[C@@H](c1ccccc1)[C@@H](CO)N2Cc1ccc(Cl)cc1	i
COC(=O)C[C@H]1CC[C@H]2[C@H](COc3ccc(NC(=O)c4ccc(F)c(F)c4)cc3C(=O)N2C)O1	i
O=C(C1CCC1)N1CC2(C1)[C@H](c1ccccc1)[C@H](CO)N2C(=O)NC1CCCC1	i
CO[C@H]1CN(C)C(=O)c2cc(NS(=O)(=O)CC(F)(F)F)ccc2OC[C@H](C)NC[C@@H]1C	i
COc1ccc(S(=O)(=O)N2[C@@H]3CNC[C@H]2C3c2ccc(-c3ccncc3)cc2)cc1 (stereo partly drawn)	i
O=S(=O)(c1ccccc1)N1CCCCN2[C@H](CO)[C@H](c3ccc(C#Cc4cccnc4)cc3)[C@@H]2C1	-56.4
Cc1ccc(S(=O)(=O)N2[C@@H]3CNC[C@H]2C3c2ccc(-c3cccnc3)cc2)cc1 (stereo partly drawn)	i
CN(C)C(=O)c1ccc(-c2ccc(C3[C@@H]4CN(S(=O)(=O)Cc5ccccc5)C[C@H]3N4)cc2)cc1 (stereo partly drawn)	i
C/C=C/c1ccc([C@H]2[C@@H](CO)N(C(=O)C3CC3)[C@H]2CN(C)C(=O)CC)cc1	i
N#Cc1ccc(-c2ccc(C3[C@H]4CNC[C@@H]3N4C(=O)Nc3ccc(Cl)cc3)cc2)cc1 (stereo partly drawn)	i
